“And” between values parts separate entries of the source, which are not always exact repeats. Identical values can stand only once. Screen size: about 650,000 compounds; about 6,800 (1%) were called active. Only a selection was taken, and actives are over-represented in it overall. Unmarked numbers belong to inactive results. No stated cut-off is given here; in the data, active means activation above about 4.9%; inactive means the rest.

In this assay the target is G-protein coupled receptor 151 (Homo sapiens) (UniProt Q8TDV0). The experiment in a line: activates the human receptor GPR151, primary screen, cell-based, PathHunter beta-arrestin, luminescence (AID 1508602).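 Further: 0% = median of compound wells and 100% = cells with positive control.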 The following applies: PathHunter beta-arrestin GPR151 cells, at 11.2 µM, active compounds read high.
G-protein coupled receptor 151 (Homo sapiens), sequence (Q8TDV0 whole entry, looked up): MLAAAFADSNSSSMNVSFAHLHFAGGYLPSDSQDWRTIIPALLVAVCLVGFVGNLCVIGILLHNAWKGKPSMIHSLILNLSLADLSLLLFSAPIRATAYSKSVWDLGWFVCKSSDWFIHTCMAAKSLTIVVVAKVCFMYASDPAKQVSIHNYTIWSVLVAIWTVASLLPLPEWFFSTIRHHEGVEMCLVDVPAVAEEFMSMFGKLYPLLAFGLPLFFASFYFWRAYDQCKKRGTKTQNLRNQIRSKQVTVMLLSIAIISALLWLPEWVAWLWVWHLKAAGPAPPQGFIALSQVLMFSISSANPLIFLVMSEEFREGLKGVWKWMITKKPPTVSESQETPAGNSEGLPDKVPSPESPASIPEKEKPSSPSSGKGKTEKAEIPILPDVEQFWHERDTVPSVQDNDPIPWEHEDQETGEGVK
For the compound `CCC[C@@H]1NC(=O)[C@@H]2C[C@H](NCc3nc(-c4ccc(F)cc4)cs3)CN2C1=O`, the activation is 5.66% (active). For the compound `COc1ccc(Br)cc1C(=O)NCC1COc2ccccc2O1` (stereo not given), the activation is 5.44% (active). Next, `COc1cc(CN2CCN(CC3CCCCC3)C(CCO)C2)ccc1O` (stereo not given): -0.725%; `Cc1cc(C)cc(NC(=O)NC2CCN(CC(=O)Nc3cccc(Cl)c3C)CC2)c1`: 0.14%. For the compound `COc1ccc(C(=O)NCC(=O)O)cc1[N+](=O)[O-]`, the activation is -1.88%. Next, `O/N=C(\C(=N\O)c1ccccc1)c1ccccc1`: -0.0395%; `NC(=O)C12CC3CC(CC(C3)C1)C2`: -0.0547%; `Cc1nn(-c2ccccc2)c(C)c1/C=N/n1c(=S)[nH]nc(C)c1=O`: -0.643%.

In the case of `CCOC(=O)C1=CN(c2ccc(C)cc2)C=C(C(=O)OCC)C1c1ccc(Cl)c(Cl)c1`, the activation was 1.19%. For `Cc1cc(OCC(=O)NNC(=O)COc2ccc(Br)cc2Br)cc(C)c1Cl`, the activation is 0.12%. Next, `Nc1cc(=O)nc(SCC(=O)Nc2nccs2)n1-c1ccc(F)cc1`: 5.12% (active); `CN1C(=O)c2ccc(NC(=O)CCn3c(=O)oc4ccccc43)cc2C1=O`: -1.74%; `CC(O)Cn1c(N(C)C)nc2c1c(=O)[nH]c(=O)n2C` (stereo not given): -0.989%. Next, `O=C(NCCN1CCOCC1)C(=O)NCC1OCCCN1S(=O)(=O)c1ccccc1` (stereo not given): -0.042%; `CCN(CC)C(=O)Cn1ncc2c3ccccc3n(Cc3ccccc3)c2c1=O`: -0.284%. Next, `Cc1ccccc1Nc1nnc(SCC(=O)N(C)C)s1`: -2.99%. Take `CCOC(=O)c1ccc(-n2c(C)c(C)n3c4c(=O)n(CC)c(=O)n(C)c4nc23)cc1`: the activation is 1.57%. As for `COc1ccccc1NC(=O)NCc1nc(-c2ccc(OC)c(OC)c2)no1`, the figure is 7.48% (active); as for `Cc1ccc(NCc2ccccc2CO)cc1`, -5.47%; as for `CC(=O)c1ccc(C(=O)NCC2Cc3cc(Cl)cc(-c4ccncc4)c3O2)s1` (stereo not given), 1.35%. Regarding `Cc1cccc2c(C(=O)N3CCOCC3)cc(-c3ccccc3)nc12`, the activation was 0.152%.

With `COc1ccc(/C(O)=C2/C(=O)C(=O)N(CCCC(=O)O)C2c2ccc(O)cc2)cc1` (stereo not given), the activation was 0.777%.

`O=C(COc1ccc([N+](=O)[O-])cc1)Nc1ccc2oc(-c3cccc(F)c3)nc2c1`: the activation was 6.49% (active). `Cc1ccc(-c2nc3ccc(C(=O)NCCC4=CCCCC4)cc3nc2-c2ccc(C)cc2)cc1`: the activation was 4.13%. As for `O=C(N/N=C\c1ccccc1)c1ccccn1`, the figure is -3.62%; as for `COc1ccc(CCN(C(C)=O)C2CC(=O)N(c3ccc(Cl)cc3)C2=O)cc1` (stereo not given), 2.31%; as for `COC(Cn1c(=S)[nH]c2cc3ccccc3cc2c1=O)OC`, 0.597%. On to `Cc1ccnc(NC(=O)Nc2sc3nc4n(c(=O)c3c2C)CCC(C)CC4)c1` (stereo not given), for which the activation is 0.22%. As for `C=CCN1C(=O)CC(C(=O)OC)C12CCN(C1CCN(C(=O)OCC)CC1)CC2` (stereo not given), the figure is 12.8% (active). Next, `COc1ccc(-c2noc(-c3ccccc3Cl)n2)cc1`: 6.08% (active); `O=C(c1ccc(Cl)cc1)N1N=C(c2ccccc2)CC1c1ccc(Cl)cc1` (stereo not given): 0.747%; `Cc1cccc(-n2nc3c(c2NC(=O)CCC2CCCC2)CS(=O)(=O)C3)c1C`: -0.834%. Next, `Cc1cccc(OCCN2CCNCC2)c1C`: 0.825%; `O=C(O)CNC(=O)/C=C\c1ccc(Cl)cc1`: 0.187%.

`N#Cc1c(SCC(=O)Nc2ccc(Br)cc2)nsc1SCC(=O)Nc1ccc(Br)cc1`: the activation was -0.245%.

With `CCCN1C(=O)C(NS(=O)(=O)c2ccc(N)cc2)(C(F)(F)F)C(C(=O)OC)=C1C` (stereo not given), the activation was 6.6% (active). Next, `O=C(Cn1nc(-c2ccc3c(c2)OCCO3)ccc1=O)Nc1cccc(C(=O)NC2CC2)c1`: 0.799%; `O=C(CN1CCOCC1)Nc1ncc(Cc2cc(Cl)cc(Cl)c2)s1`: -0.516%. For the compound `COc1cc(Cl)c(CNCc2ccccc2)cc1OC`, the activation was -1.13%. As for `COc1ccccc1/C=C/CN1CCNC(=O)C1CC(=O)NC1CC1` (stereo not given), the figure is -1.56%; as for `Cc1cccc(N(C)C(=O)C2CCCN(S(=O)(=O)c3c(C)noc3C)C2)c1` (stereo not given), 0.213%; as for `Cc1cc(C)cc(OCC(=O)NNC(=O)c2cccc(Cl)c2)c1`, 0.56%. For the compound `CC1CCCC(NC(=O)CSc2cc(=O)n(C)c3ccc(Cl)cc23)C1C` (stereo not given), the activation is 1.18%. Next, `CCc1nnc2n1N(C(C)=O)C(c1ccc3c(c1)CCCC3)=C(C(C)=O)S2`: 8.6% (active); `COc1ccc(NC(=O)C2CCCN2C(=O)Nc2ccccc2)cc1` (stereo not given): 2.01%; `Cc1ccccc1NC(=O)Nn1cnnc1`: -0.0585%. Next, `CCN(CC)C(=O)C1CCCN(c2ncc(C)c(NCc3cccc(C(F)(F)F)c3)n2)C1` (stereo not given): 5.92% (active). As for `Cc1ccc(-c2csc(Nc3ccccc3)n2)c(C)c1`, the figure is 0.521%; as for `CCc1ccc(-c2nc(CSCC(=O)NC(C)(C)C)c(C)o2)cc1`, -0.321%. In the case of `CCN1/C(=C/c2ccc3cc(C)ccc3[n+]2CC)Sc2ccc(OC)cc21`, the activation is 1.84%. Next, `Cc1ccc(NC(=O)Cn2c(C)c(C=O)c3ccccc32)cc1C`: 1.3%; `COC(=O)c1cccc(-n2c3nc(=O)[nH]c(=O)c-3cc3ccccc32)c1`: -0.76%; `COc1ccc(C(=O)CSc2nc3sc4c(c3c(=O)n2-c2ccc(Cl)cn2)CCCC4)c(F)c1`: 5.7% (active). Next, `CCOc1ccc(NC(=O)CN2CCN(CC(N)=O)CC2)cc1`: 0.536%; `CCCCCC(=O)N/N=C(\C)c1ccc(O)cc1`: -1.26%. Next, `CCc1ccc(N2N=C(C)/C(=C/c3ccc(-c4ccc(S(N)(=O)=O)cc4)o3)C2=O)cc1`: -0.641%; `COc1ccc([C@H](O)[C@@H]2CCCN(C(=O)OC(C)(C)C)C2)cc1`: 0.253%.

In the case of `CC(NC(=O)Nc1ccc(Br)cc1Br)(C(F)(F)F)C(F)(F)F`, the activation is -0.154%.

Consider `CCCOC(=O)C1=C(C)NC(=O)NC1c1ccc(Br)cc1` (stereo not given), for which the activation is 9.45% (active).

As for `Cc1ccccc1C(=O)NNC(=O)c1ccccc1F`, the activation is -3.61%. Next, `O=C(Cc1coc2ccc3ccccc3c12)NCc1cccnc1`: 1.97%; `CCOC(=O)N1CCC(N2CCC(CO)(CCOc3ccccc3)CC2)CC1`: 0.442%. Take `COCCn1c(C)cc(C(=O)COC(=O)C2COc3ccccc3O2)c1C` (stereo not given): the activation was 0.229%. As to `NC(=O)c1c(NC(=O)c2ccccc2F)sc2c1CCCCCC2`, the activation is 1.12%. Next, `CN1CCC[C@@H]1CCOC(C)(c1ccccc1)c1ccc(Cl)cc1` (stereo not given in full): -2.7% and 3.67%; `Cc1nc(N2CCCC2C(=O)N2CC3CCC2C3)nc2ccccc12` (stereo not given): 0.0962%. Take `CCSCCOC(=O)C1=C(C)NC2=C(C(=O)CC(c3cccs3)C2)C1c1cc(OC)c(O)c([N+](=O)[O-])c1` (stereo not given): the activation was 0.362%.

For the compound `COc1ccc(/C=C2\C(=O)NC(=O)N(c3ccc([N+](=O)[O-])cc3)C2=O)cc1OC`, the activation was -0.83%.

With `CN1C(=O)NC(=O)/C(=C\c2ccc(-c3ccc(Br)c(Cl)c3)o2)C1=O`, the activation was -0.645%. Next, `O=c1c2c3c(sc2nc(SCc2cccc(Br)c2)n1-c1ccccc1)CCC3`: 0.0499%; `COc1ccc(C2C(C#N)=C(N)Oc3c2c(C)nn3-c2ccccc2)cc1` (stereo not given): 8.46% (active); `CCN(CC)CCOC(=O)c1ccc(OC)cc1OCCN(CC)CC`: 1.9%. As for `c1ccc(-n2nnnc2NC2CCCCCC2)cc1`, the figure is -0.96%. Next, `CCCCSc1nc2sc3c(c2c(=O)n1-c1ccc(OC)cc1)CCCC3`: 0.438%; `COc1ccc(C(=O)COC(=O)C(Cc2ccccc2)NC(=O)c2ccco2)cc1` (stereo not given): 6.4% (active).

On to `COC(=O)CCCNC(=O)CC1C(=O)NCCN1Cc1ccc2ccccc2c1` (stereo not given), for which the activation was -0.306%.

As for `O=C(COc1ccc(Br)cc1CO)NCC(F)(F)F`, the activation is 8.84% (active). Consider `CC(=O)Nc1ccc(NC(=O)/C=C\C(=O)O)cc1C`, for which the activation is 2.3%. Next, `O=C(Nc1cccc(NC(=O)c2cccc(Cl)c2Cl)c1)c1ccco1`: -0.952%; `COC(=O)c1c(-c2ccccc2)csc1NC(=O)c1ccc(OC)c([N+](=O)[O-])c1`: 6.64% (active); `COC(=O)c1c(NC(=O)c2ccc(Cl)c(Cl)c2)sc2c1CCCC2`: 0.167%. Next, `CCOc1ccc(OCCOCCN2CC(C)OC(C)C2)cc1` (stereo not given): -1.18%. Next, `Cc1ccc(N2C(=O)C3ON(c4ccc(Cl)cc4)C(c4ccco4)C3C2=O)cc1` (stereo not given): -1.12%.

With `COc1cc(NC(=O)CSc2ncccc2-c2nc3ccccc3[nH]2)cc(OC)c1`, the activation was -2.5%. Next, `CC(=O)c1cccc(-c2cc(C(=O)Nc3ccc(N4CCOCC4)cc3)ccn2)c1`: 1.66%; `O=C(CC1C(=O)NCCN1Cc1ccc2ccccc2c1)NCCCn1cccn1` (stereo not given): 5.94% (active). Next, `COc1ccc(COC(=O)C2=C(C)NC3=C(C(=O)CCC3)C2c2cccc([N+](=O)[O-])c2)cc1` (stereo not given): -0.575%. Next, `Cc1ccnc(-n2c(=O)c3cc4c(=O)n(-c5cc(C)ccn5)c(=O)c4cc3c2=O)c1`: -0.463%; `COc1ccccc1C(=O)N/C(=C\c1ccc2c(c1)OCO2)C(N)=O`: 6.4% (active); `O=C(C(Cc1ccccc1)N1Cc2ccccc2C1=O)N1CCOCC1` (stereo not given): -0.15%.
